Among all 200,000 compounds or so, about 860 (0.43%) were called active. Shown is part of a subset that was picked to be rich in actives. Values without a mark were called inactive. The call rests on the fitted dose curve; in most records, active means well fitted inhibition curve with a large enough effect; inconclusive means small, poorly fitted or top-dose-only effect; inactive means flat fitted curve, though single readings scatter.
Target: Cruzipain (Trypanosoma cruzi) (UniProt P25779)
Experiment: qHTS Assay for Promiscuous and Specific Inhibitors of Cruzain (with detergent); further: nearly all actives have a fitted effect of over 40% in size
Details: purified cruzain, Z-FR-AMC fluorescence, 0.01% Triton
Experimental: Cruzain (3.4.22.51) is a cysteine protease from the tropical parasite Trypanosoma cruzi. Dual qHTS experiment was performed against the NCGC compound collection in order to 1) identify novel inhibitors of the enzyme and 2) profile the compound collection for promiscuous inhibitors operating via colloidal aggregation (by performing detergent-free and detergent-containing comparison screens). Cruzain was assayed by the use of fluorogenic coumarin-based substrate Z-FR-AMC: proteolytic cleavage releases AMC, whose fluorescence is measured at 360 nm excitation and 450 nm emission. Purified cruzain was supplied by the labs of Prof. James McKerrow and Brian Shoichet, UC San Francisco.
This assay had 0.01% Triton X-100 concentration. See also releated assay "qHTS Assay for Promiscuous and Specific Inhibitors of Cruzain (without detergent)" with 0.00005% Triton X-100.
See following references for additional details:
Assay Provider: Shoichet, Brian; University of California, San Fancisco
Screening Center PI: Austin, C.P.
Screening Center: NIH Chemical Genomics Center [NCGC]
Buffer: 100 mM Sodium Acetate, pH 5.5, 5 mM DTT, Triton X-100 concentration: 0.01%.
Buffer in columns 3 and 4 as negative control (no enzyme).
Substrate solution: 2 uM final concentration of Z-FR-AMC (catalog number I-1160, Bachem) dispensed throughout the plate.
Enzyme: 1.5 nM Cruzain final concentration in columns 1, 2, 5-48. Column 1 is neutral (100% activity). Column 2 contained titration of covalent inhibitor K11777, starting concentration 1 mM, then 1:2 dilution in duplicate).
Three uL of enzyme or buffer were dispensed to 1536-well Greiner black solid bottom plates. Compounds and controls (23 nL) were transferred via Kalypsys PinTool. The plates were incubated for 15 min at room temperature, and then 1 uL of substrate solution was added to start the reaction. The plates were immediately transferred to and read 4 times every 30 seconds for 2 min on ViewLux High-throughput CCD imager (Perkin-Elmer) using 360 nm excitation and 450 nm emission fluorescence protocol. The fluorescence intensity difference between the third and the first time points (time lapse of 60 seconds) was used to compute reaction progress.
Potency means the concentration at half of the fitted maximal effect.

Cruzipain (Trypanosoma cruzi), sequence (P25779 123-467 limits assumed): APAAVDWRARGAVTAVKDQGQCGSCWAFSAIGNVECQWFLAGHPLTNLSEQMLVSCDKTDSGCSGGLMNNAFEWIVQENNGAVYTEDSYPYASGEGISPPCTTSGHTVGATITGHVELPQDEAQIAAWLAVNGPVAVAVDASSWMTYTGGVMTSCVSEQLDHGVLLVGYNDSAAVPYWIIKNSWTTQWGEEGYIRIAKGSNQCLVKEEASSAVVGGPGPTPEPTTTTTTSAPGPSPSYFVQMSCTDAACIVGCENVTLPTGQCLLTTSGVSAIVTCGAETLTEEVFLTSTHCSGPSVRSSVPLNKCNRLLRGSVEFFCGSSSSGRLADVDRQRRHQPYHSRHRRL

Structure (SMILES)	max response, negative = inhibition [%]	Potency
CC(=O)Nc1ccc(NC(=O)C2CCCN(S(=O)(=O)c3ccc4c(c3)CCCC(=O)N4)C2)cc1 (stereo unspecified)	-1.66	–
O=S(=O)(c1ccccc1)c1nc(-c2ccc(Cl)cc2Cl)oc1N1CCCCC1	-15.9	–
CC(=O)N1CCCc2cc(S(=O)(=O)N3CCC(C(=O)NC4CCCCC4)CC3)ccc21	-0.0735	–
COc1ccc(OC)c(CNC(=O)Cn2nc(C)c3c(C)n(-c4ccccc4)nc3c2=O)c1	-2.6	–
Cc1ccc(C(=O)COC(=O)C(Cc2c[nH]c3ccccc23)NC(=O)c2ccc(Br)cc2)cc1 (stereo unspecified)	-0.996	–
COc1ccc(Cc2nc3ccc(C(=O)NCc4ccc(OC)cc4OC)cc3o2)cc1	-5.34	–
Cc1nn(C(C)C(=O)NCCc2ccccc2)c(=O)c2c1sc1ccccc12 (stereo unspecified)	-6.56	–
Cc1cc(C(=O)Nc2ccccc2N2CCOCC2)c2ccccc2n1	7.98	–
O=C(CCn1c(=S)[nH]c2ccccc2c1=O)NCCCN1CCCC1=O	0.249	–
O=c1cc2nc(-c3ccccc3)nc(SCCOc3ccc(Cl)cc3)n2[nH]1	0.045	–
Clc1ccccc1SCc1nc2ccccc2[nH]1	-1.73	–
Cn1c(C(=O)NCCN2CCc3ccccc3C2)cc2c(=O)[nH]c3ccccc3c21	–	15.8 µM (active)
O=C(CC(c1cccs1)N1Cc2ccccc2C1=O)Nc1ccc(F)cc1F (stereo unspecified)	-5.84	–
CCn1c(=N)c(C(=O)NCCCOC)cc2c(=O)n3cccc(C)c3nc21	–	31.6 µM (active)
CCc1ccc(-c2cc(C(=O)NCc3ccco3)c3ccccc3n2)s1	–	22.4 µM (active)
O=C(CSc1nc2nccnc2c(=O)n1CCc1c[nH]c2ccccc12)Nc1ccccc1F	-2.4	–
COc1cc(NC(=O)c2cc(C3CC3)nc3c2c(C)nn3-c2ccccc2)cc(OC)c1	-4.38	–
COc1ccc(Cn2ccn(CC(=O)Nc3cc(C)ccc3C)c(=O)c2=O)cc1	-6.93	–
Cc1ccc(C2C=C(c3ccc(Cl)cc3)Nc3nc(NC(=O)CCC(=O)O)nn32)cc1 (stereo unspecified)	0.942	–
c1ccc(-c2nnc(SCc3nc4ccccc4[nH]3)o2)cc1	–	25.1 µM (active)
COc1cccc(NC(=S)NCCCN2CCOCC2)c1	-2.47	–
COc1ccc(Cl)cc1NC(=O)CNc1ccccc1F	-7.98	–
CCOc1ccccc1NC(=O)CCn1cnnn1	2.1	–
Fc1ccc(-c2nc(Nc3cccc(Cl)c3)nc3c2COc2ccccc2-3)cc1	-3.92	–
COc1cccc(-c2nnc3n(CCc4ccccc4)c(=O)c4ccccc4n23)c1O	-2.72	–
CCOc1ccc(-c2nonc2NC(=O)c2oc3ccc(C)cc3c2C)cc1OCC	-1.93	–
